NIH3T3 tox: Cytotoxic Profiling in NIH 3T3 Cell Line of Diverse Libraries Using Quantitative High-Throughput Screening | AID 1345082, 2018 | NIH 3T3 viability, CellTiter-Glo ATP luminescence, 48-72 h | Potency, µM (series often up to 96.7 µM), for inactives: top-dose activity change, negative = cytotoxicity, most hits filed as inhibitors | 94,000 compounds, 4.3% hits; further: on the % scale 0 is the no-effect control and ±100 the full control effect; nearly all actives have a fitted effect of over 55% in size
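Mouse fibroblast NIH 3T3 cells, 400 per well, received compound via pintool and were incubated for 48 or 72 hr prior to CellTiter-Glo ATP luminescence measurement.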
GPT2 inh: Primary qHTS assay for inhibitors of Glutamate pyruvate transaminase 2 (GPT2). Potency, µM (series often up to 57.7 µM), without a hit: at the highest dose activity change, negative = inhibition, most hits filed as inhibitors. AID 1671188, 2021. Recombinant GPT2, coupled pyruvate oxidase/HRP Amplex Red fluorescence. 100,000 compounds, 0.25% hits; further: on the % scale 0 is the no-effect control and ±100 the full control effect; nearly all actives have a fitted effect of over 60% in size
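Recombinant GPT2 (10ng/uL) with 250uM a-KG and 2mM L-alanine, 30 min at room temperature, in HEPES pH 7.5 buffer. Pyruvate detected by pyruvate oxidase/HRP/Amplex Red fluorescence after 30 min in the dark; AOA (50uM) as positive control.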
Luciferase inh: Firefly luciferase inhibition profiling of diverse chemical library using quantitative high-throughput screening. purified P. pyralis luciferase, luminescence, biochemical. Potency, µM (doses to about 115 µM), usual class: inhibitors. 76,000 compounds, 2.5% hits; further: on the % scale 0 is the no-effect control and ±100 the full control effect; nearly all actives have a fitted effect of over 65% in size
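FLuc 10nM, D-luciferin 10uM, ATP 10uM, Mg acetate 10mM, Tris acetate pH 7.5, Tween/BSA; cpd qHTS; enzyme added last; CCD luminescence.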
HEK293 tox: Cytotoxic Profiling in HEK 293 Cell Line of Diverse Libraries Using Quantitative High-Throughput Screening | 94,000 compounds, 6.6% hits | Potency, µM (top dose mostly 115 µM), for inactives: at the top dose activity change, negative = cytotoxicity, usual class: inhibitors | HEK 293 viability, ATP luminescence (CellTiter-Glo), 48-72 h; further: on the % scale 0 is the no-effect control and ±100 the full control effect; nearly all actives have a fitted effect of over 60% in size
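Viability of HEK 293 cells, plated at 250 cells/well, was judged by cellular ATP after compound treatment for 48 or 72 hr. Luminescence was imaged 10 min after CellTiter-Glo addition at room temperature.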
hNpr1 antagonist: Natriuretic polypeptide receptor (hNpr1) antagonism - Primary qHTS. HEK293 hNpr1 GloSensor cGMP, ANP-stimulated luminescence. AID 1347048, 2019. Atrial natriuretic peptide receptor 1 (Homo sapiens), P16066. Potency, µM (series often up to 46.3 µM), inactives show at the top dose activity change, negative = inhibition, usual class: inhibitors. 76,000 compounds, 1.6% hits; calls by dose curve; further: on the % scale 0 is the no-effect control and ±100 the full control effect; nearly all actives have a fitted effect of over 60% in size
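Compound pre-incubated 30 min at room temperature on GloSensor-loaded HEK293 cells stably carrying hNpr1 and the pGS-40F cGMP biosensor. Stimulation uses hNppA at 0.1 nM final; luminescence is taken at baseline and 20 min post-agonist.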
Npr1 antag conf: Natriuretic polypeptide receptor (hNpr1) antagonism - Confirmation; shares compounds with hNpr1 antagonist; HEK293 hNpr1 cGMP GloSensor luminescence, ANP-stimulated; Potency, µM (doses to about 57.6 µM), inactives show top-dose activity change, negative = inhibition, most hits filed as inhibitors; 1,400 compounds, 76% hits; calls by dose curve; further: nearly all actives have a fitted effect of over 70% in size
Npr2 selectivity: Natriuretic polypeptide receptor (hNpr2) antagonism - Subtype selectivity assay; shares compounds with hNpr1 antagonist; HEK293 hNpr2 GloSensor cGMP luminescence, CNP-stimulated; Potency, µM (series often up to 57.6 µM), for the others: at the highest dose activity change, negative = inhibition, hits mostly inhibitors; 1,400 compounds, 67% hits; AID 1347046, 2019; calls by dose curve; further: nearly all actives have a fitted effect of over 70% in size
Target sequence (P20594 whole entry, looked up): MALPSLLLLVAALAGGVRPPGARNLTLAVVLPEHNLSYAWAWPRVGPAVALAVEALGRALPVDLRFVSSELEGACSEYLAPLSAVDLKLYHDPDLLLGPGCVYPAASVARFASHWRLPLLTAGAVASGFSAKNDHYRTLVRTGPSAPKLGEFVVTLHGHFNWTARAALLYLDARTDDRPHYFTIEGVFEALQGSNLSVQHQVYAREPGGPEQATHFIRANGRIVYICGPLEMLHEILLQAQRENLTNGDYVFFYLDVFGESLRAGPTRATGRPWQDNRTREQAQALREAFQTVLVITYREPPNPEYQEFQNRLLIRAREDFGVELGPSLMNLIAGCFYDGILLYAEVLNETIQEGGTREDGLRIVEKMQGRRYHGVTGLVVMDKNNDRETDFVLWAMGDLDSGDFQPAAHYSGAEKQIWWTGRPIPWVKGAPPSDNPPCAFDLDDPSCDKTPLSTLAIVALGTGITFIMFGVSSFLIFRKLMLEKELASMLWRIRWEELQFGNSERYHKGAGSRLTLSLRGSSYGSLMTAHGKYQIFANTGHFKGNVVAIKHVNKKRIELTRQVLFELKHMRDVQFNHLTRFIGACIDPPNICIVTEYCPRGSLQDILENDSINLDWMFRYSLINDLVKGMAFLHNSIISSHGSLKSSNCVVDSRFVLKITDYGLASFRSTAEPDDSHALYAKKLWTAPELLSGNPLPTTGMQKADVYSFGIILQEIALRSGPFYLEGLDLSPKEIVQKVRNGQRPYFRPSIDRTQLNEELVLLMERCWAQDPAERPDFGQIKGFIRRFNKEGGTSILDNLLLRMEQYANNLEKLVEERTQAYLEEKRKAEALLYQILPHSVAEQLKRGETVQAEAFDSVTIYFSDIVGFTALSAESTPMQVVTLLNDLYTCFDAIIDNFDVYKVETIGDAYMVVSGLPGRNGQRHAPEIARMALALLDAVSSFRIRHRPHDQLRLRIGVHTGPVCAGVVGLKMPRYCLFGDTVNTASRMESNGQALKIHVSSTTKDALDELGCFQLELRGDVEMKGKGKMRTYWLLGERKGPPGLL
FLuc inh counter: Natriuretic polypeptide receptor (hNpr1) antagonism - Confirmation firefly luciferase (FLuc) inhibition counterscreen; AID 1347047, 2019; shares compounds with hNpr1 antagonist; 1,400 compounds, 0.7% hits; purified FLuc enzyme, luminescence, Km substrate; Potency, µM (top dose mostly 57.6 µM), for the others: at the highest dose activity change, negative = inhibition, usual class: inhibitors; further: 0% is about no effect
GloSensor ctrl: Natriuretic polypeptide receptor (hNpr1) antagonism - Counterscreen GloSensor control cell line; AID 1347051, 2019; Potency, µM (series often up to 57.6 µM), inactives show at the top dose activity change, negative = inhibition, most hits filed as inhibitors; 1,400 compounds, 69% hits; shares compounds with hNpr1 antagonist; HEK293 GloSensor cGMP, SNP-stimulated, luminescence; calls by dose curve; further: on the % scale 0 is the no-effect control and ±100 the full control effect; nearly all actives have a fitted effect of over 70% in size
Numbers without * were called inactive; i = inactive; ? = inconclusive; nt = not tested or not shown; [ ] = dose if it differs, or a comment. A selection: hits, their analogues and other compounds. The true share with any hit is near 10%. Unless noted, the call rests on the fitted dose curve; in most records, active means well fitted curve in the direction sought with a large enough effect; inconclusive means small, poorly fitted or top-dose-only effect, or another doubt; inactive means no such curve, though single readings can be large; an effect the other way counts as inactive or inconclusive. Potency means the concentration at half of the fitted maximal effect.

SMILES	NIH3T3 tox	GPT2 inh	Luciferase inh	HEK293 tox	hNpr1 antagonist	Npr1 antag conf	Npr2 selectivity	FLuc inh counter	GloSensor ctrl
c1ccc(-n2cncn2)c(Cn2ccnc2-c2cc3n(n2)CCCNC3)c1	2.8%	3.2%	i	4.0%	0.5%	nt	nt	nt	nt
Cc1nn2c(c1-c1cccnc1N1CCOCC1)N(C(=O)Cc1cccc(Cl)c1)CCC2	?	1.4%	i	3.8%	-21.0%	-26.9%	?	0.1%	6.6%
COC(=O)[C@@H]1Cc2c([nH]c3ccccc23)[C@H]2C[C@@H](N3CCOCC3)C[C@@H](c3ccc(F)cc3)N21	?	-19.5%	i	?	-1.5%	nt	nt	nt	nt
Clc1ccc2nc(N3CCC(NCCc4cccnc4)CC3)sc2c1	17.8µM*	-3.4%	i	14.1µM*	12.6µM*	24.3µM*	24.3µM*	-28.2%	21.7µM*
CC1Oc2ccc(NC(=O)c3ccc(F)cc3)cc2CN(Cc2ccc3c(c2)OCO3)C1=O (stereo unspecified)	?	-7.0%	i	?	?	24.3µM*	?	0.6%	30.6µM*
COc1ccccc1-c1ccnc(N[C@H]2CO[C@H]3[C@@H]2OC[C@@H]3NS(=O)(=O)c2cccc3cccnc23)n1	-23.3%	-6.3%	i	-19.4%	5.5%	nt	nt	nt	nt
O=C(CCC1CCCC1)NCCc1noc(-c2ccccc2)n1	?	-15.8%	i	79.4µM*	?	?	-25.4%	0.9%	-10.0%
COc1ccc(CCC(=O)N2CCC(Cc3nc(-c4ccccc4)no3)CC2)cc1	?	i	i	35.5µM*	10µM*	12.2µM*	15.3µM*	2.2%	12.2µM*
O=C(Nc1ccc(Oc2ccccc2)cc1)O[C@@H]1CO[C@H]2[C@@H]1OC[C@@H]2NC(=O)c1ccc(C(F)(F)F)cc1	?	?	i	?	11.2µM*	21.7µM*	13.7µM*	-1.5%	15.3µM*
CCc1ccc(CN2CCCC23Cc2ccccc2CNC3=O)s1 (stereo unspecified)	?	i	nt	?	nt	-20.9%	-5.1%	4.3%	0.1%
COC(=O)C1=C(C)N=C2SC=C(CC(=O)N3CCCCC3)N2C1c1ccc(Cl)cc1 (stereo unspecified)	-28.2%	?	i	?	?	?	?	1.4%	1.8%
c1cncc(CN2CCC[C@H]2c2nc(-c3ccnc(N4CCCC4)c3)no2)c1	?	-11.5%[88.5 µM]	i	?	-1.7%[70.6 µM]	nt	nt	nt	nt
O=c1ccc(N2CCC(NS(=O)(=O)c3ccccc3Cl)CC2)nn1CC1CC1	?	4.7%	i	-39.0%	12.6µM*	27.3µM*	21.7µM*	-1.1%	24.3µM*
Clc1ccc(CN2CCC3(CC2)CC(c2cccnc2)=NO3)cc1	-22.1%	-7.4%	nt	?	nt	27µM*	?	4.2%	24.1µM*
Cc1ccc2c(c1)N1C(=O)OC[C@@H]1CCN(C(=O)CN(C)C)C2	-1.8%[138 µM]	-6.0%[88.5 µM]	i	i	8.4%[70.6 µM]	nt	nt	nt	nt
Cc1ncsc1CN1CCC2(CC1)CC(Cc1nc(-c3ccccc3)no1)CCO2 (stereo unspecified)	?	?	i	17.8µM*	10µM*	12.2µM*	17.2µM*	-9.8%	13.7µM*
COc1cccc(-c2noc(CC3CCN(C(=O)CCc4ccccc4)CC3)n2)c1	?	i	i	?	12.6µM*	27.3µM*	24.3µM*	-7.0%	24.3µM*
CCCNC(=O)N1C[C@@H](Oc2cccnc2)C[C@@H]1C(=O)NC	i	i	i	i	7.9%	nt	nt	nt	nt
c1cncc(COc2cc3c(cn2)NCCN(Cc2ccc4[nH]ccc4c2)C3)c1	?	i	i	?	8.91µM*	19.8µM*	22.2µM*	1.3%[86.2 µM]	19.8µM*
CC(=O)NC1(C)CCN(Cc2cccc(-c3ccccc3)c2)C1 (stereo unspecified)	-26.5%[138 µM]	-8.5%[88.5 µM]	i	?	0.7%[70.6 µM]	nt	nt	nt	nt
CC1=C(C(=O)OC(C)C)C(c2ccccc2Cl)N2C(CC(=O)NCC3CC3)=CSC2=N1 (stereo unspecified)	?	-6.6%	i	?	11.2µM*	?	21.7µM*	5.6%	?
CCCc1ccc(S(=O)(=O)NC2CCN(c3ccc(=O)n(CC4CC4)n3)CC2)cc1	?	?	i	?	10µM*	12.2µM*	15.3µM*	-0.6%	13.7µM*
COc1ncccc1CN1CCCC12Cc1ccccc1CNC2=O (stereo unspecified)	-25.0%	i	nt	?	nt	nt	nt	nt	nt
O=S(=O)(c1ccc(Cl)cc1)N1CCOC[C@H](Oc2ccc(C(F)(F)F)cc2)C1	?	0.8%	i	?	-23.7%	?	?	3.8%	?
C[C@@H]1C(=O)O[C@H]2[C@H](O)C34[C@H]5C[C@@H](C(C)(C)C)C36[C@@H](OC(=O)[C@@H]6O)O[C@@]4(C(=O)O5)[C@@]12O (stereo partly specified)	nt	i	nt	nt	nt	nt	nt	nt	nt
CNC(=O)c1cccc(-c2cnc3[nH]cc(CC(=O)N(C)c4ccccc4)c3c2)c1	20µM*	2.5%[88.5 µM]	i	44.7µM*	28.2µM*	35.3µM*	35.3µM*	-23.2%[86.2 µM]	39.6µM*
CC(C)C1=NOC2(CCN(Cc3ccc(C(F)(F)F)cc3)CC2)C1	?	-7.8%[88.5 µM]	i	?	11.2µM*	25µM*	31.4µM*	1.4%[86.2 µM]	19.8µM*
CSc1nccc(N2CCC3(CC2)CC(=O)N(CC(C)C)C3)n1	?	-29.0%	i	?	7.08µM*	6.85µM*	10.9µM*	-1.2%	5.44µM*

Screening data from PubChem BioAssay.
